Source: PubChem
hgDAF-12 ag – hgDAF-12 agonism, primary luciferase screen. activation, % at 6.8 µM. hit rate 1.8% among 370,000. AID 687014. HEK293 GAL4-hgDAF12 UAS-luciferase reporter, agonist luminescence; normalized to butyrate control;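 active = activation above a cutoff set at the mean of all screened compounds plus 3 SD, cut at about 10% in these data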
esBAF inh – blocks esBAF chromatin remodeling in mouse ES cells; hit rate 2% among 350,000; reporter increase, % at 12.5 µM; Bmi1-luciferase knock-in reporter, 24 h; 100% = twice the neutral-well signal; AID 602393; in the data active = activation above about 40%; inconclusive = no clear call, values can overlap the other calls;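 also: a rise in the Bmi1 reporter signal indicates esBAF inhibition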
DAX1 StAR inh – DAX1 (NR0B1) inhibition, primary screen; inhibition, % at 6.8 µM; HEK293T StAR-luciferase reporter, SF-1/DAX-1 repression relief; AID 652010; hit rate 1.1% among 370,000;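 active = inhibition above the mean over all tested compounds plus 3 SD, cut at about 3.6% in these data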;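 also: higher inhibition means more luminescence from relief of DAX-1 repression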
hcDAF-12 act – activators of H. contortus DAF-12 nuclear receptor; HEK293 hcDAF-12 lit1-tk-luc reporter, luminescence; 0% DMSO, 100% Δ7-dafachronic acid; activation, % at 6.8 µM; hit rate 1.4% among 370,000; AID 652067;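 active = activation above the mean of all tested compounds plus 3 SD, cut at about 5.5% in these data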
ssDAF12 agonist – activators of S. stercoralis DAF-12 nuclear receptor | activation, % at 6.8 µM | AID 652126 | hit rate 1% among 370,000 | HEK293 ssDAF-12/GRIP1 lit1-tk-luc reporter, luminescence; % of 3 µM dafachronic acid response;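 active = activation above the mean over all tested compounds plus 3 SD, cut at about 0.9% in these data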
Wnt bcat act – activates Wnt/beta-catenin signaling in a reporter cell assay. activator, plate reader. activation, % at 9.35 µM. hit rate 1.2% among 300,000; in the data active = activation above about 30%, passing the limit was not always enough; inconclusive = no clear call, values can overlap the other calls
LXR ag – LXR-beta agonism as hcDAF-12 counter-screen; 3,400 tested, under 10 active; HEK293 Gal4-LXR tk-luc reporter, luminescence, 24 h; normalized: DMSO 0%, positive control 100%; shares compounds with hcDAF-12 act; activation, % at 6.8 µM;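 active = mean percent activation of the reporter above a cutoff set as the average over tested compounds plus their standard deviation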
Target sequence (P55055 whole entry, looked up, the tested form may be a part): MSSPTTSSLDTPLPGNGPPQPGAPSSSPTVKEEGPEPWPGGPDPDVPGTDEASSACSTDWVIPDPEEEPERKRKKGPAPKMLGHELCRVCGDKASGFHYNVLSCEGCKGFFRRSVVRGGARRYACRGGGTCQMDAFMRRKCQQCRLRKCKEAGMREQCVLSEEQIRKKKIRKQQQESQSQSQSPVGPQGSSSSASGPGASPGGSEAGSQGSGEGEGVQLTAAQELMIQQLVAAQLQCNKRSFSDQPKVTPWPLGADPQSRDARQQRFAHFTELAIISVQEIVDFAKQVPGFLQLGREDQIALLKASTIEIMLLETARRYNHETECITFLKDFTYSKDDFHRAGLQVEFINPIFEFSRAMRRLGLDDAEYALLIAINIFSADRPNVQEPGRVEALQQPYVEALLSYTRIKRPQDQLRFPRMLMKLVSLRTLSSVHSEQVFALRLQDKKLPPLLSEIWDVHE
hcDAF12 conf – hcDAF-12 agonism, confirmation assay | shares compounds with hcDAF-12 act | HEK293 hcDAF-12 lit1-tk-luc reporter, luminescence; % of Δ7-dafachronic acid response | activation, % at 6.8 µM | hit rate 61% among 3,400;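 active = mean activation across triplicate tests above the threshold derived from the earlier primary screen, cut at about 5.5% in these data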
hgDAF12 ag – confirmation of H. glycines DAF-12 agonists; shares compounds with hgDAF-12 ag; HEK293 GAL4-hgDAF12 luciferase reporter, agonist mode; percent of butyrate response; activation, % at 6.8 µM; hit rate 80% among 3,300; AID 743050;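 active = mean activation over triplicate wells above the hit cutoff derived from the earlier primary screen, cut at about 11% in these data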
LXR ag 2 – counter-screen for DAF-12 agonists: agonists of human LXR-beta | shares compounds with hgDAF-12 ag | HEK293 Gal4-LXR luciferase reporter, 24 h | 3,300 tested, under 10 active | activation, % at 6.8 µM | AID 743051;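 active = mean activation of the triplicate above a set limit carried over from the primary screen, none filed active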
A number is an active result; . = inactive; ? = inconclusive; / = no result given. Most compounds without a hit are left out; they make up all but 4.2% or so of the library.

SMILES | hgDAF-12 ag | esBAF inh | DAX1 StAR inh | hcDAF-12 act | ssDAF12 agonist | Wnt bcat act | LXR ag | hcDAF12 conf | hgDAF12 ag | LXR ag 2
CCOc1ccc(-c2c(=O)n(O)c3ccccc3[n+]2[O-])cc1 | 21 | ? | . | 7.8 | . | 56 | . | . | 41 | .
CC(C)(C)/C(O)=C/c1nc2ccccc2oc1=O | . | / | . | . | . | . | / | / | / | /
CN(C)c1ccc(/C=N/NC(=O)c2ccc3c(c2)OCCO3)cc1 | . | . | . | . | . | . | / | / | / | /
COc1cccc(-c2nc(-c3ccc(Br)o3)no2)c1 | 31 | / | 4.4 | 7.6 | 2.0 | 45 | . | 12 | 23 | .
N#Cc1cc2ccccc2nc1SCc1ccccn1 | 17 | . | 4.3 | 20 | 4.7 | / | . | 9.2 | 16 | .
Oc1ccc(-c2csc(-c3c[nH]c4ccccc34)n2)c(O)c1 | 14 | / | . | 8.3 | 2.7 | / | . | 9.2 | 17 | .
C[C@H](CO)N1C[C@H](C)[C@@H](CN(C)S(=O)(=O)c2cn(C)cn2)Oc2ccc(NC(=O)C3CCCCC3)cc2CC1=O | / | . | / | / | / | / | / | / | / | /
COc1cc(/C=N/O)ccc1OCc1ccc(Cl)cc1 | 19 | / | 4.0 | 7.9 | . | . | . | 5.7 | 15 | .
Oc1ccc(N=Nc2ccc3ccccc3c2)cc1 | 16 | . | . | 7.1 | . | . | . | . | 20 | .
Cc1cc(C)cc(NC(=O)c2ccc3nc[nH]c3c2)c1 | . | . | . | . | . | . | / | / | / | /
Cc1noc(C)c1NC(=O)N(C)C[C@@H]1Oc2ccc(NC(=O)C3CCCCC3)cc2CC(=O)N([C@@H](C)CO)C[C@H]1C | / | . | / | / | / | / | / | / | / | /
COc1ccccc1-n1cnnc1SCC(=O)Nc1cccnc1Cl | . | . | . | . | . | . | / | / | / | /
CCOC(=O)c1c(C)oc2c1c(C(c1cccnc1)N1CCCCC1)c(O)c1ccccc12 (stereo unspecified) | 14 | / | . | 11 | 1.8 | / | . | 6.8 | . | .
O=P(OC1CCCCC1)(OC1CCCCC1)C(O)c1ccccc1 (stereo unspecified) | . | . | . | . | . | / | / | / | / | /
c1ccc(-c2cn3nc(-c4ccccc4)sc3n2)cc1 | / | . | / | / | / | / | / | / | / | /
Cn1cccc1C(=O)OCC(=O)NCc1ccc2c(c1)OCO2 | . | . | . | . | . | . | / | / | / | /
CC1CCC(NC(=O)c2ccc3c(c2)OCO3)CC1 (stereo unspecified) | 15 | . | 9.1 | 9.0 | . | . | . | 8.6 | 19 | .
Cc1cc(O)c(NC(=O)c2cccc([N+](=O)[O-])c2)cc1C | 17 | . | . | 7.0 | 2.5 | 30 | . | 9.2 | 11 | .
O=C(C[C@H]1C[C@H]2c3cc(NS(=O)(=O)c4ccc(F)cc4)ccc3O[C@H]2[C@H](CO)O1)N1CCOCC1 | / | . | / | / | / | / | / | / | / | /
COC1=C/C(=C/c2c(O)c(C#N)c3ccccn23)C=CC1=O | 14 | 55 | . | 11 | 0.9 | 34 | . | . | 11 | .
O=C(Nc1ccc(Cl)c(Cl)c1)c1ccc2c(c1)OCO2 | 19 | . | . | 9.7 | 3.0 | . | . | 7.2 | 22 | .
COc1ccc2cc(-c3nc4ccccc4n3C)c(=O)oc2c1 | 16 | 87 | 4.1 | 6.8 | . | . | . | . | 11 | .
O=C(c1ccco1)N1CCN(Cc2ccc(Cl)cc2)CC1 | . | . | . | . | . | . | / | / | / | /
COc1ccccc1Nc1nc(N)nc(-c2oc3ccccc3c2C)n1 | . | . | . | . | . | / | / | / | / | /
COC(=O)c1ccc(Cn2nnc3ccccc32)cc1 | . | / | . | . | . | . | / | / | / | /
SMILES | hgDAF-12 ag | esBAF inh | DAX1 StAR inh | hcDAF-12 act | ssDAF12 agonist | Wnt bcat act | LXR ag | hcDAF12 conf | hgDAF12 ag | LXR ag 2
O=C(NC(=O)c1ccccc1)Nc1ccccn1 | . | . | . | . | . | . | / | / | / | /
CCOC(=O)c1ccc(NC(=O)N2CCc3ccccc3C2)cc1 | . | . | . | . | . | . | / | / | / | /
O=C(Nc1ccc(Cl)cc1)Nc1cccc2nsnc12 | 15 | 91 | . | 12 | 1.3 | ? | . | 11 | 20 | .
O=C(/C=C/c1ccccc1Cl)Nc1ccccc1 | 20 | / | . | 16 | 2.6 | 45 | . | 16 | 25 | .
CCOC(=O)c1sc(=NC(=O)c2ccco2)n(C)c1C | 14 | / | . | 9.0 | . | . | . | 11 | 14 | .
CSc1nc2ccc(NC(=O)c3ccc(=O)[nH]c3)cc2s1 | . | . | . | . | . | . | / | / | / | /
CCCc1ccc2oc(C(=O)N(Cc3nccn3C)C(C)C)c(C)c2c1 | . | . | . | . | . | . | / | / | / | /
O=[N+]([O-])c1cccc(/C=C/c2ccc3cccc(O)c3n2)c1 | . | . | . | . | . | . | / | / | / | /
C[C@@H]1CCCCO[C@@H](CN(C)C)[C@@H](C)CN([C@@H](C)CO)C(=O)c2cc(NC(=O)C3CCCCC3)ccc2O1 | / | . | / | / | / | / | / | / | / | /
CCC(=O)N[C@@H]1C=C[C@@H](CC(=O)OC)O[C@@H]1CO | / | . | / | / | / | / | / | / | / | /
CN(C)/C=N/C1=C(C#N)C(c2cccs2)c2ccc3ccccc3c2O1 (stereo unspecified) | 24 | / | . | 9.4 | 1.0 | . | . | 8.5 | 14 | .
C[C@@H]1CN([C@@H](C)CO)C(=O)c2cc(-c3cccc(C#N)c3)cnc2O[C@@H]1CN(C)C(=O)C1CC1 | / | . | / | / | / | / | / | / | / | /
COc1ccc(N=c2oc3ccc(OC)cc3cc2-c2nc3ccccc3[nH]2)cc1 | 15 | 60 | . | 6.7 | 2.5 | / | . | . | 10 | .
C[C@@H]1CN([C@H](C)CO)C(=O)c2cc(NC(=O)Nc3cccc4ccccc34)ccc2O[C@@H](C)CCCCO[C@@H]1CN(C)C(=O)NC1CCCCC1 | / | . | / | / | / | / | / | / | / | /
Oc1ccc(F)cc1-c1cc(-c2ccc3c(c2)OCCO3)n[nH]1 | 15 | / | . | 8.1 | 1.3 | / | . | . | 20 | .
COc1ccc(S(=O)(=O)Nc2ccc3c(c2)C(=O)N([C@@H](C)CO)C[C@@H](C)[C@@H](CN(C)C(=O)Nc2ccccc2)OCCCC[C@H](C)O3)cc1 | / | . | / | / | / | / | / | / | / | /
O=C(Nc1ccc2c(c1)N(S(=O)(=O)c1cccs1)CCC2)c1c(F)cccc1F | . | . | . | . | . | . | / | / | / | /
